Assay outcomes deposited in PubChem BioAssay by Broad Institute.
An excerpt weighted towards active compounds, which were near 2.3% of everything screened.
Pf Dd2 growth: blocks growth of Plasmodium falciparum Dd2 parasites; activity change, % at 10 µM; AID 1159554; P. falciparum Dd2 growth, SYBR Green, 72 h; active compounds read low; hit rate 2.3% among 94,000; in the data active = activity change below about -80%
C diff HTS: blocks growth of Clostridium difficile. hit rate 0.25% among 86,000. AID 1259249. growth activity, negative = inhibition, % at 16 µg/mL (by protocol). Clostridium difficile clinical isolate growth, OD600, 24 h; active compounds read low;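 active = mean growth activity at or below -80% and every replicate also at or below -80%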;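 note: 0% = DMSO wells and -100% = levofloxacin 16 µg/mL wells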
Numbers without * were called inactive; ? = inconclusive; · = no result given.

SMILES	Pf Dd2 growth	C diff HTS
CN1CCN(C(=O)c2cc3c(c(-c4cccc(C5=CCCC5)c4)n2)[C@@H](CCO)N([S@](=O)C(C)(C)C)C3)CC1	7	·
COc1ccc(S(=O)(=O)N(C)C[C@H]2Oc3c(NC(=O)C4CCOCC4)cccc3C(=O)N([C@@H](C)CO)C[C@H]2C)cc1	-11	·
C[C@H](CO)N1C[C@H](C)[C@H](CN(C)Cc2ccc(-c3ccccc3)cc2)Oc2c(NC(=O)Nc3ccc4c(c3)OCO4)cccc2C1=O	-2	3
COc1ccc(S(=O)(=O)N(C)C[C@@H]2OCCCC[C@H](C)Oc3ccc(NC(=O)Nc4ccc(F)cc4)cc3C(=O)N([C@@H](C)CO)C[C@H]2C)cc1	-67	4
CCCC(=O)Nc1ccc2c(c1)OC[C@H](C)N(Cc1ccc(F)cc1)C[C@@H](C)[C@H](OC)CN(C)C2=O	-61	·
Cc1noc(C)c1S(=O)(=O)Nc1ccc2c(c1)C(=O)N([C@@H](C)CO)C[C@@H](C)[C@H](CN(C)C(=O)Nc1ccc(C(F)(F)F)cc1)OCCCC[C@H](C)O2	-32	-2
CNC(=O)C[C@H]1CC[C@@H]2[C@H](COC[C@H](O)CN2C(=O)c2ccc3c(c2)OCO3)O1	8	5
C[C@H](CO)N1C[C@H](C)[C@@H](CN(C)Cc2ccncc2)Oc2c(NC(=O)c3ccc(-c4nccs4)cc3)cccc2C1=O	-11	20
Cc1noc(C)c1S(=O)(=O)N(C)C[C@H]1OCCCC[C@H](C)Oc2ccc(NC(=O)C3CCCCC3)cc2C(=O)N([C@@H](C)CO)C[C@@H]1C	-76	6
Cc1ccc(S(=O)(=O)Nc2ccc3c(c2)C(=O)N([C@@H](C)CO)C[C@@H](C)[C@@H](CN(C)C(=O)Nc2cccc4ccccc24)OCCCC[C@H](C)O3)cc1	-84*	3
C[C@@H]1CN([C@@H](C)CO)C(=O)c2cc(NC(=O)Nc3ccc4c(c3)OCO4)ccc2O[C@@H](C)CCCCO[C@@H]1CN(C)CC1CCCCC1	-79	2
CCCN(C)C[C@H]1OCCCC[C@H](C)Oc2ccc(NS(=O)(=O)c3cccs3)cc2C(=O)N([C@H](C)CO)C[C@H]1C	?	5
C[C@H]1CN([C@@H](C)CO)C(=O)c2cccc(NC(=O)c3ccc(-c4nccs4)cc3)c2O[C@@H]1CN(C)Cc1ccc2c(c1)OCO2	-34	3
COc1ccc(S(=O)(=O)Nc2ccc3c(c2)C(=O)N([C@@H](C)CO)C[C@H](C)[C@H](CN(C)Cc2ccc(Cl)c(Cl)c2)OCCCC[C@@H](C)O3)cc1	-61	·
C[C@H]1CN([C@@H](C)CO)S(=O)(=O)c2ccc(-c3ccc(C#N)cc3)cc2O[C@H]1CN(C)CC1CC1	-91*	5
CO[C@H]1CN(C)C(=O)c2cc(NC(C)=O)ccc2OC[C@H](C)N(Cc2ccncc2)C[C@H]1C	-80*	·
COc1ccc2c3c(n(C)c2c1)[C@H](CO)N(Cc1ccccc1OC)CC31CN(CC2CCOCC2)C1	-89*	7
COc1ccc(CN2CC3(C2)CN(Cc2ccc4c(c2)OCO4)[C@H](CO)c2[nH]c4cc(OC)ccc4c23)cc1	-87*	0
COc1ccc(S(=O)(=O)N(C)C[C@H]2Oc3cc(C#CC4CCCCC4)ccc3S(=O)(=O)N([C@@H](C)CO)C[C@H]2C)cc1	-78	·
C[C@@H]1CN([C@H](C)CO)C(=O)c2ccccc2-c2ccccc2CO[C@H]1CN(C)C(=O)Nc1cccc(Cl)c1Cl	-94*	-7
C[C@@H]1CN([C@@H](C)CO)C(=O)c2cc(-c3cccc(C#N)c3)cnc2O[C@H]1CN(C)Cc1cncnc1	27	1
CC(=O)N1[C@H](CO)[C@H](c2ccccc2)C12CN(C(=O)CN1CCOCC1)C2	20	4
COc1ccc(NC(=O)Nc2ccc3c(c2)C(=O)N([C@@H](C)CO)C[C@@H](C)[C@@H](CN(C)Cc2ccc(Cl)c(Cl)c2)OCCCC[C@@H](C)O3)cc1	-80*	-1
C[C@@H]1CN([C@H](C)CO)C(=O)c2cccc(NC(=O)CCCCCC(=O)Nc3ccccc3N)c2O[C@H]1CN(C)C(=O)Nc1cccc2ccccc12	-73	-1
C[C@H](CO)N1C[C@H](C)[C@H](CN(C)Cc2ccc(C(=O)Nc3ccccc3N)cc2)Oc2ccc(NS(=O)(=O)c3ccc(Cl)cc3)cc2CC1=O	-83*	1
SMILES	Pf Dd2 growth	C diff HTS
CCc1cnc(N2[C@@H](C#N)[C@@H](c3ccc(C#CC(C)C)cc3)[C@@H]2CO)s1	-4	-5
CNC[C@@H]1OCCCC[C@@H](C)Oc2ccc(NC(=O)c3ccccc3)cc2C(=O)N([C@H](C)CO)C[C@@H]1C	1	5
C[C@H](C(=O)N(C)C[C@H]1OCc2ccccc2-c2c(n(C)c3ccccc23)C(=O)N([C@@H](C)CO)C[C@H]1C)c1ccccc1	-78	0
Cc1cccc(S(=O)(=O)N(C)C[C@H]2OCc3ccccc3-c3c(n(C)c4ccccc34)C(=O)N([C@@H](C)CO)C[C@H]2C)c1	-85*	·
Cc1ccc(S(=O)(=O)N2C[C@@H]3N[C@H](C2)[C@@H]3c2ccc(-c3cccc(C)c3)cc2)cc1	-63	1
COc1ccc(NC(=O)N(C)C[C@H]2Oc3c(NC(=O)Nc4ccccc4)cccc3C(=O)N([C@@H](C)CO)C[C@H]2C)cc1	-89*	-9
C[C@@H]1CN([C@@H](C)CO)C(=O)c2cccc(NC(=O)Nc3ccc4c(c3)OCO4)c2O[C@H]1CN(C)Cc1ccc(C(=O)Nc2ccccc2N)cc1	-85*	·
C[C@@H]1CN([C@@H](C)CO)C(=O)c2cc(NC(=O)Nc3ccc4c(c3)OCO4)ccc2O[C@@H](C)CCCCO[C@H]1CN(C)C(=O)Cc1ccccc1	-6	2
COc1ccc(NC(=O)N(C)C[C@@H]2Oc3ccc(NC(=O)Nc4ccc(F)cc4)cc3CC(=O)N([C@@H](C)CO)C[C@@H]2C)cc1	-3	1
C[C@@H]1CN([C@@H](C)CO)C(=O)c2cccc(NC(=O)Nc3ccc4c(c3)OCO4)c2O[C@@H]1CN(C)C(=O)Nc1ccc2c(c1)OCO2	-90*	-4
O=C(C[C@H]1C=C[C@H](NC(=O)Nc2ccc(C(F)(F)F)cc2)[C@H](CO)O1)NCc1ccccn1	-10	-5
COc1ccc2c3c(n(C)c2c1)[C@@H](CO)NCC31CN(Cc2ccc(Cl)cc2)C1	-57	53
Cc1ccc(S(=O)(=O)Nc2ccc3c(c2)C(=O)N([C@H](C)CO)C[C@@H](C)[C@@H](CN(C)Cc2ccccc2)OCCCC[C@@H](C)O3)cc1	-83*	1
COc1ccc(NC(=O)N(C)C[C@H]2Oc3c(NC(=O)CCCCCC(=O)Nc4ccccc4N)cccc3C(=O)N([C@@H](C)CO)C[C@H]2C)cc1	-89*	5
COc1ccc(C#Cc2ccc([C@@H]3[C@@H](CO)N4CCCCN(S(=O)(=O)c5ccccc5)C[C@@H]34)cc2)cc1	4	-7
